Among the data in ChEMBL document CHEMBL4513216, “Probing the Open Global Health Chemical Diversity Library for Multistage-Active Starting Points for Next-Generation Antimalarials” (ACS Infect Dis, 2020) are INHIBITION values, retold here.

Hit rate of the full screen: of about 69,000 compounds, about 8,600 (12%) showed an effect of 50% or more. The list comes from a sample in which strong results are over-represented; it also holds similar structures and randomly drawn compounds.

The test relates to Plasmodium berghei. Briefly: Screen against P. berghei liver stage (PbLuc), transformed with Luciferase, at 10uM. The format is functional, HepG2. Particulars: tested at 10 uM.
As to `CN(Cc1ccc(N2CCOCC2)cc1)C(=O)Cn1cccnc1=O`, the INHIBITION was determined as 7.08%. Take `COc1ccc(C(O)CNC(=O)NCc2c(C)cc(C)[nH]c2=O)cc1` (stereo not drawn): the INHIBITION amounted to 16.9%. On to `CN(Cc1ccncc1)CC1CCCN(CCc2ccc(Cl)cc2)C1` (stereo not drawn), for which the INHIBITION was found to be 65.9%.

As to `N#Cc1cnc2ccccc2c1N1CCN(CCC(=O)O)CC1`, the INHIBITION was 5.87%. Consider `Cc1nc(C(=O)N2CCCC2c2c(C)nn(C)c2Cl)ccc1C#N` (stereo not drawn), for which the INHIBITION was 0.914%. In the case of `c1ccc2c(Cc3nnc([C@H]4CCN(C5CCCCC5)C4)o3)c[nH]c2c1`, the INHIBITION was 8.67%. For `c1ncc2c(n1)CN(c1ncnc3[nH]ccc13)CC2`, the INHIBITION is recorded as 32.7%. Regarding `Cc1cnccc1N1CCN(c2nccc(CCC(F)(F)F)n2)CC1`, the INHIBITION is given as 83.2%. Turning to `Cc1nnc(N2CCc3cnc(C(C)C)nc3C2)c(C#N)c1C`, the INHIBITION is given as 6.72%. Take `CC(C)CNC(=O)CNc1c(NCc2ccco2)c(=O)c1=O`: the INHIBITION is reported as 31.3%. In the case of `CC(=O)N1CCCN(C(=O)NCc2ccccn2)CC1`, the INHIBITION was 53.3%.

For the molecule `Cc1cc2[nH]cc(C(=O)N3CCCCC3c3ccc(F)cc3)c(=O)n2n1` (stereo not drawn), the INHIBITION is 17.8%.

With `Cn1cccc1C(=O)NCc1cn2c(n1)CN(Cc1cccnc1)CC2`, the INHIBITION worked out at 15.8%. Under `Cc1ccc(N2CCC3(CC2)CCN(C2CCOCC2)CC3)nn1` stands 58.7%; under `CSc1nc(N)c2c(n1)N=C1COC(=O)C1C2c1cccc(O)c1` (stereo not drawn), 25.1%. For the molecule `CCC(C)(NCC(=O)NC(C)C)c1nc(C)cs1` (stereo not drawn), the INHIBITION is given as 76.7%. `Cn1nccc1C(=O)N1C[C@@H]2CN(S(C)(=O)=O)CCO[C@@H]2C1`: the INHIBITION is recorded as 40.5%. Turning to `Cc1nc(C)c(C(=O)N2CCc3nnc(C4CCCCN4C)n3CC2)s1` (stereo not drawn), the INHIBITION is -12.4%. `Cc1cc(CC(C)NC2CCSCC2)[nH]n1` (stereo not drawn): the INHIBITION is recorded as 22.7%. For `CNC(=O)c1cc2c(nc1N(C)C)CCN(C)CC2`, the INHIBITION is recorded as 13.3%. As for `CC(C)N1CCOCC2(CCCN(C(=O)CCc3cccnc3)C2)C1` (stereo not drawn), the INHIBITION is given as 35.4%. In the case of `CCc1oc2ccc(NS(C)(=O)=O)cc2c1C(=O)OC`, the INHIBITION came to 12.8%. As for `NC(=O)c1ccc(OCC(=O)N2CCCC2c2ccc[nH]2)cc1` (stereo not drawn), the INHIBITION was 28.2%. With `OCCCN1CCc2[nH]nc(C(c3ccccc3)c3ccccc3)c2C1`, the INHIBITION was 18.7%. As to `O=C(NC1CCC1)C1=NOC2(CCN(Cc3ccc(F)cc3)C2)C1` (stereo not drawn), the INHIBITION was 64.9%. With `N#Cc1ccccc1OCCN1CCC(C(=O)N2CCOCC2)CC1`, the INHIBITION was determined as 70.3%. With `CC(=O)c1cnc(N(C)Cc2cc(C)cc(C)n2)nc1C`, the INHIBITION came to 28.5%.

As for `Cc1ncc2c(n1)CN(Cc1nc(C)c(C)o1)CC2`, the INHIBITION is reported as 38%.

Take `CCc1cnc(N2C[C@@H]3C[C@H](C(=O)NC)[C@H](C2)O3)nc1`: the INHIBITION was found to be -45.8%. For `CC(=O)N[C@@H]1CN(C(=O)Cc2coc3cc(C)ccc23)C[C@H]1O`, the INHIBITION is on record as -5.8%. Turning to `Cc1nc(CN2CCO[C@@H]3CN(C(=O)CC4CC4)C[C@@H]3C2)cs1`, the INHIBITION is on record as 9.63%. Take `CS(=O)(=O)N1CC[C@H]2OCC[C@@]2(C(=O)NCc2ccccn2)C1`: the INHIBITION is listed as 39.4%. Next, `O=C(CN1CCCC1Cn1cncn1)Nc1nncs1` (stereo not drawn): -8.66%. As to `Cc1nc(CN2CCO[C@@H]3CN(Cc4nccs4)C[C@@H]3C2)cs1`, the INHIBITION was 3.69%. On to `CS(=O)(=O)c1cnc(CC2CC2)nc1C1CCCNC1` (stereo not drawn), for which the INHIBITION stood at 41.7%. `CC1=Nc2c(c(O)nn2C(C)C)C(c2cccnc2)S1` (stereo not drawn): the INHIBITION is -3.19%. Under `CC(C)NC(=O)[C@@]12CCO[C@@H]1CCN(Cc1ccco1)C2` stands 60.3%; under `COC(=O)CC(NC(=O)c1ccc(OC)cc1OC)c1cccs1` (stereo not drawn), 7.08%. Consider `Cc1ccc(NCc2cncc3c2CCN(C(=O)C2CC=CC2)C3)nn1`, for which the INHIBITION is -25%.

`Cc1cc(CN2C[C@@H]3CCCO[C@@H]3[C@H](NS(C)(=O)=O)C2)no1`: the INHIBITION is recorded as -13%. As for `Cc1nn(C)c(N2CCOCC2)c1CNCc1cccnc1`, the INHIBITION is 32.2%. For `Cc1oncc1C(=O)N1CCC2(CC1)C(c1cnn(C)c1)CC(=O)N2C` (stereo not drawn), the INHIBITION came to -15.5%. With `CN1C(=O)CC2(CCN(S(=O)(=O)C3CC3)CC2)c2ccccc21`, the INHIBITION stood at 55.6%. Consider `O=C(C1=CCCC1)N1CCC[C@]2(C[C@@H](Oc3ncccc3F)CO2)C1`, for which the INHIBITION was found to be 23.5%. For the molecule `Cc1cnc(C(=O)N[C@H]2CN(CCS(C)(=O)=O)C[C@@H]2C2CC2)cn1`, the INHIBITION came to 53.9%. As to `c1ccc(Oc2nccc3occc23)c(CN2CCCCC2)c1`, the INHIBITION is on record as 48.8%. As to `Cc1ccc(OCC(=O)Nc2ccc(S(C)(=O)=O)cc2)cc1C`, the INHIBITION is recorded as 59.4%.

Regarding `N#Cc1cc(NC(=O)c2ccccn2)ccc1N1CCC(O)CC1`, the INHIBITION is -5.25%.

In the case of `COc1ccc(CN2CC[C@H]3[C@H]2CC(=O)N3Cc2cccc(C)n2)cc1`, the INHIBITION was -31.9%. Under `CN(C)C(=O)CN1C(=O)CO[C@@H]2CN(c3ccccn3)C[C@H]21` stands 21.7%; under `O=C(NCCc1cccc(F)c1)c1nc2c(s1)CCCN2C(=O)C1CC1`, 52.1%.

For `COc1ccc(CN(C(=O)C2CCOCC2)c2ccncc2)cc1`, the INHIBITION stood at 1.7%. As to `CNS(=O)(=O)c1c(C)sc2ccccc12`, the INHIBITION was -77.9%. Under `Cc1ccc(OC2CCN(S(=O)(=O)N(C)C)CC2)nc1` stands 35.4%; under `NC1CC(C(F)(F)F)=NC=C1c1ccc(Cl)cc1` (stereo not drawn), 59%; under `COc1cc(N2CCC(c3nccn3Cc3ccccc3)CC2)ncn1`, 11.7%. With `Cc1cccc(OCCC(=O)N2CCCN(CC(N)=O)CC2)c1C`, the INHIBITION is 55.9%. With `Cc1cn(CC(=O)NC2CCC(C(=O)O)CC2)c2ccccc12` (stereo not drawn), the INHIBITION is on record as 26.4%. For the molecule `CCN1CCN(C2CCN(C(C(N)=O)c3ccccc3)CC2)C1=O` (stereo not drawn), the INHIBITION stood at 61.1%. Take `Cc1cc2nccc(C3CCCN(C(=O)c4cnccn4)C3)n2n1` (stereo not drawn): the INHIBITION is given as 33.2%. Regarding `Cc1ccc(N2CCC3(CCCN(C(=O)c4cnccn4)C3)C2)nn1` (stereo not drawn), the INHIBITION was determined as 18.5%. For `COc1cccc(C)c1C(=O)N1CCc2ncnc(NCCO)c2CC1`, the INHIBITION turned out to be 27.6%. As to `OC1CCN(Cc2ccnc(-c3cccnc3)n2)CC1`, the INHIBITION amounted to 42.4%.

With `COCCC(=O)N1CCC(c2nnc(-c3ccsc3)o2)CC1`, the INHIBITION was determined as 0.75%. Next, `O=C(CN1CC(c2nc(C3CC3)no2)C1)NCC1CCCO1` (stereo not drawn): 48%; `O=C(NCC1CCOC1)N1CCN(Cc2ccc3c(c2)OCO3)CC1` (stereo not drawn): 33.3%.

Consider `Cc1cc(N2CCN(C(=O)c3cc(Cl)c[nH]3)CC2)nc(N)n1`, for which the INHIBITION is listed as 50.1%. Take `CCNc1cc2c(nn1)CCN(C(=O)c1ccc(CNC(C)=O)o1)C2`: the INHIBITION is reported as -21.7%. Take `O=C1CC(c2ccc(C(F)(F)F)cc2)c2c(n3ccsc3nc2=O)N1` (stereo not drawn): the INHIBITION is 17%.

For the molecule `CN(C)[C@H]1CN(C(=O)CCCc2ccc(F)cc2)C[C@@H]1C1CC1`, the INHIBITION is reported as 28.4%. As for `Cn1ccnc1CN1CCOC(C)(C(=O)N2CCOCC2)C1` (stereo not drawn), the INHIBITION stood at 35.2%.

For the molecule `CN1CCN(c2ccccc2NC(=O)NCCc2ccc(O)cc2)CC1`, the INHIBITION was found to be 35.1%. As for `NC(=O)C1Cn2ccnc2C2(CCN(C(=O)NC3CCCC3)CC2)O1` (stereo not drawn), the INHIBITION was found to be 0.453%.

With `Cc1ccsc1[C@@H]1CCN(C(=O)c2ccc(-c3cc[nH]n3)cc2)C[C@H]1O`, the INHIBITION is 16.1%. As to `Cc1cc(C)n(CC(C)CNC(=O)NCc2csc(C)n2)n1` (stereo not drawn), the INHIBITION is given as 35.4%. Take `Cc1ccc(F)c(NS(=O)(=O)c2cc(C(=O)O)oc2C)c1`: the INHIBITION is 12.7%.

`Cc1ccsc1C(=O)N1CCCn2c(nc(CN(C)C)cc2=O)C1`: the INHIBITION was determined as -10.3%. For the molecule `CN1CCC(N(CCc2ccccc2)C(=O)c2ccc(C#N)cc2)CC1`, the INHIBITION is recorded as 53.1%.

For `CC(C)C(=O)N1CCC(C)(c2cc[nH]n2)CC1`, the INHIBITION was -16.9%. Under `Cc1cc(C(=O)NC2CCc3nc(C)cn3C2)[nH]n1` (stereo not drawn) stands -3.26%; under `Cc1cc2cc(CNC3CCN(S(C)(=O)=O)CC3)oc2cc1C`, 49.6%; under `COc1cccnc1NC(=O)c1ccc(COCC(F)(F)F)cc1`, 62.4%. For the molecule `CCCn1nc2c(cc1=O)CN(Cc1nc(-c3ccoc3)no1)CC2`, the INHIBITION is given as 61.1%. Next, `Cc1occc1C(=O)N1CCC2(CCCN(Cc3cccs3)C2)C1` (stereo not drawn): -60.9%; `Cc1nn(C)c(C)c1CCC(=O)N(C)Cc1ccc(C#N)cc1`: -12.5%; `CC(C)Oc1ncccc1CNC(=O)N1CCC1`: 54.4%. Next, `C/N=C1/c2cc3cc(OC)ccc3n2CCN1Cc1ccccc1`: 67.6%. As to `c1ccc(Cc2noc(CN3CCc4c(ncn4C4CC4)C3)n2)cc1`, the INHIBITION is 0.411%. Turning to `CCS(=O)(=O)N1CC[C@H]2O[C@H](c3nc(C)no3)CC[C@H]21`, the INHIBITION worked out at 18.2%. Next, `c1cnc2c(c1)cc([C@@H]1CCCO1)n2CCN1CCCCC1`: 38.8%. With `CC(=O)N[C@@H]1CN(C(=O)c2cnc3ccccc3c2)C[C@H]1O`, the INHIBITION is recorded as 22%. For `CCc1nnc2n1CCN(C(=O)c1cn(-c3ccccc3)nn1)C2`, the INHIBITION amounted to -1.15%. For the molecule `Cc1noc(C)c1CN1CCO[C@H]2CN(Cc3cncn3C)C[C@H]21`, the INHIBITION is listed as 18.5%. Consider `Cc1ccc(OCC(=O)Nc2cc(C(=O)O)cc(S(C)(=O)=O)c2)cc1C`, for which the INHIBITION was 45.6%. For the molecule `O=C1CCN(C(=O)NCC(c2ccccc2)c2ccccc2)CCN1`, the INHIBITION stood at -61.4%. For the molecule `COCCCN1CCCN(C(C)C(=O)Nc2cccc(I)c2)CC1` (stereo not drawn), the INHIBITION is 85.1%. Regarding `O=C(c1cscn1)N1CCc2[nH]nc(Nc3ccccc3)c2C1`, the INHIBITION was -15.625%. Under `Cc1ccc(C(CNC(=O)c2cc(=O)c3ccccc3[nH]2)N(C)C)cc1` (stereo not drawn) stands -5.22%; under `CC(C)c1noc(C(C)S(=O)(=O)CC(=O)N2CCCC2)n1` (stereo not drawn), 37.9%; under `CC(=O)N1CCC2(CC1)c1ncc(-c3ccc(F)cc3)n1CCN2C`, 39.4%. On to `CCN1Cc2c(C(=O)NC(C)C)ncn2-c2ccccc2S1(=O)=O`, for which the INHIBITION is on record as 31.1%. `FC(F)(F)COCCN1CCN(c2ccc3nncn3n2)CC1`: the INHIBITION came to 38.8%. Next, `CC(O)CN1CCN(C(=O)c2cc3ccccc3[nH]c2=O)CC1` (stereo not drawn): 16.6%.
